# Only some compounds are listed: those with a hit (about 8.1% of all), similar ones and a draw of the others.
# Epigenetic reg – regulators of epigenetic silencing causing reporter derepression in mouse cells; murine LDR cells, GFP reporter derepression, 30 h; Potency, µM (titrated, usually from 53.9 µM), hits mostly activators; actives 0.2% (n = 280,000); AID 1865; further: nearly all actives have a fitted effect of over 60% in size
#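 Murine LDR cells carrying a silenced, genomically integrated CMV-driven GFP reporter were exposed to compound for 30 hours at 37 C. After PBS washes, GFP-positive cells (20–120 um objects) were counted by laser-scanning microplate cytometry.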
# RORg inh – ROR gamma (mouse) transcription inhibition; P51450; Drosophila S2 Gal4-RORgamma UAS-luciferase reporter, 20 h; Potency, µM (doses to about 53.6 µM), actives largely listed as inhibitors; actives 5.4% (n = 310,000); AID 2551; further: nearly all actives have a fitted effect of over 60% in size
# Target sequence (P51450 whole entry, looked up, the tested form may be a part): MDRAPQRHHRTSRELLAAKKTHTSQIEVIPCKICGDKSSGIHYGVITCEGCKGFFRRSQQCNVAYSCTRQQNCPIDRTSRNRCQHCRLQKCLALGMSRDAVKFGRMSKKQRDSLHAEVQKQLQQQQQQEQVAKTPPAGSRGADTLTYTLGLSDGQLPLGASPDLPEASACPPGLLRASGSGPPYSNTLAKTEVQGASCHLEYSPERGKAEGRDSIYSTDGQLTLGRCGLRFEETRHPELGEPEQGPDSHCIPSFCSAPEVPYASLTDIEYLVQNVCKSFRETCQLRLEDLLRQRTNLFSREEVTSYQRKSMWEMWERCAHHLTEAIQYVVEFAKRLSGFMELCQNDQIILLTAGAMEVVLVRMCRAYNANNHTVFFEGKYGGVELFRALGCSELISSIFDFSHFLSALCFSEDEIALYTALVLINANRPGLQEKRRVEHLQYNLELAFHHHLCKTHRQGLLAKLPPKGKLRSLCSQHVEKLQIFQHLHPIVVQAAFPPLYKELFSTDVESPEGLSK
#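 Read-out: Photinus luciferase luminescence; inhibitors lower reporter signal. Insect Schneider cells with Gal4-ROR gamma fusion under metallothionein promoter, UAS reporter; 700 uM final copper sulfate induction, 20 hr, ambient temperature.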
# Sfp PPTase inh – inhibitors of Bacillus subtilis Sfp phosphopantetheinyl transferase. Q9F4F7. Biochemical Sfp PPTase activity, qHTS. Potency, µM, most hits filed as inhibitors. actives 3.5% (n = 310,000);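 further: the enzyme is Sfp with the accession as filed and its product quenches rhodamine fluorescence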
#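 Reaction rates are the 30-min fluorescence difference (ex 525, em 598 nm) in wells containing 15 nM Sfp, 5 uM rhodamine-CoA and 12.5 uM BHQ-2-YbbR at pH 7.6 with 10 mM MgCl2.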
# ClpP mod – qHTS Assay for Activators of ClpP | ATP-dependent Clp protease proteolytic subunit (Bacillus subtilis (strain 168)), P80244 | purified B. subtilis ClpP, FRET peptide cleavage, 20 min | Potency, µM (top dose mostly 57.5 µM) | actives 1.9% (n = 340,000); active means well fitted falling curve with a large enough effect; inconclusive means small, poorly fitted or top-dose-only effect; inactive means no such curve, though single readings can be large or run the other way; further: the source files actives as falling curves though it sought activators and does not explain the sign; nearly all actives have a fitted effect of over 65% in size
#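 Buffer: 100 mM Tris/HCl pH8, 100 mM KCl, 0.05% low protease BSA, 2.5% glycerol, 0.01% Tween-20. ClpP 10 microg/mL final; 20 min RT; delta FRET normalized to ADEP and DMSO controls.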
# Gal4-VP16 FLuc – inhibits Gal4-VP16 luciferase reporter, ROR gamma counter-screen. actives 3.5% (n = 310,000). Potency, µM (doses to about 53.6 µM), hits mostly inhibitors. Drosophila S2 Gal4-VP16 UAS-luciferase, luminescence, 20 h;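 further: Gal4-VP16 expression switched on by copper sulfate through the metallothionein promoter; nearly all actives have a fitted effect of over 50% in size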
# PINK1 modulator – changes PINK1 expression | actives 0.2% (n = 410,000) | Potency, µM (series often up to 76.6 µM), usual class: activators | PINK1 immunofluorescence, high-content cytometry, 24 h; active means well fitted activation curve with a large enough effect; inconclusive means small, poorly fitted or top-dose-only effect; cell line not stated here; further: nearly all actives have a fitted effect of over 65% in size
#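 Compound titrations (5 concentrations, 24 h) on a stable cell line; DMSO and CCCP controls. Endpoint: fixed-cell PINK1 immunofluorescence with mitochondrial, cell and nuclear markers, scanned by microplate cytometer.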
# A number is an active result; – = inactive; ? = inconclusive; · = no result shown; [ ] = remark or other dose. Unless noted, the call rests on the fitted dose curve; in most records, active means well fitted curve in the direction sought with a large enough effect; inconclusive means small, poorly fitted or top-dose-only effect, or another doubt; inactive means no such curve, though single readings can be large; an effect the other way counts as inactive or inconclusive.
SMILES,Epigenetic reg,RORg inh,Sfp PPTase inh,ClpP mod,Gal4-VP16 FLuc,PINK1 modulator
N/C(COc1ccc(Cl)cc1Cl)=N\O,–,?,–,–,–,–
COc1ccc(-c2noc(C3CCCN(C(=O)c4ccccc4OC)C3)n2)cc1OC (stereo unspecified),–,–,–,–,–,–
Cc1ccc2[nH]c(C(=O)N/N=C/c3ccccc3O)c(C)c2c1,·,1µM,–,–,6.31µM,–
Cc1ccc2c(Cl)cc(Cl)c(OCC(=O)NCc3ccco3)c2n1,–,7.1µM,?,·,11µM,·
COc1cc(NC(=O)c2ccccn2)cc(OC)c1OC,–,–,–,–,–,–
COC(=O)[C@H](COC(C)(C)C)NC(=O)O[C@@H]1Cc2cc(OC)ccc2O[C@H]1c1cccc(OC)c1,–,–,–,·,–,·
Cc1ccc(CNc2ncnc3[nH]ncc23)o1,·,·,·,–,·,–
O=C(Cn1cc(SCc2ccc(F)cc2)c2ccccc21)N1CCOCC1,–,?,?,2.82µM,?,–
COC(CNC(=O)c1ccc(N2CCc3ccccc32)c([N+](=O)[O-])c1)OC,–,?,?,–,17.8µM,–
CCNC(=S)N/N=C/c1sc(N2CCCCC2)nc1-c1cccs1,–,?,–,·,17.8µM,–
O=C(N[C@@H](c1ccccc1)[C@@H]1C[C@H]1C(=O)NCc1ccccc1)OCc1ccccc1,–,?,–,·,?,·
CCOC(=O)c1cc(-c2cccs2)nc2c1c(C)nn2-c1ccccn1,–,1.8µM,?,·,7.1µM,–
Cc1ccccc1NC(=O)c1c(Cl)nc(C)c(Cl)c1C,–,–,–,–,–,–
COC(=O)CN1C(=S)N(c2ccc(Cl)cc2)C(=O)C1CC(=O)Nc1ccc(Cl)cc1 (stereo unspecified),–,?,79µM,–,–,–
CC(=O)c1cccc(NC(=O)Cn2c(=O)oc3cc(S(=O)(=O)NCc4ccccc4)ccc32)c1,–,·,·,–,·,–
O=C(CCc1ccccc1)Nc1ccc2c(c1)OCCO2,–,–,–,28µM,–,–
COc1ccc(C(=O)NC(=S)N2CCN(C)CC2)cc1Br,–,0.447µM,–,–,2.82µM,–
COc1ccc(-c2nnc(SCC(=O)NC(=O)NCc3ccco3)o2)cc1,–,7.94µM,–,–,?,–
CSc1nc(-c2ccco2)nn1C(=O)c1ccccc1,–,–,14µM,–,–,–
Cc1ccc(Cl)cc1N1CCN(CCCNC(=O)c2nnc(Cc3cccc(Cl)c3)o2)CC1,–,·,·,–,·,–
Cc1cc2cc(CNC(=S)NCc3ccccc3)ccc2n1C,–,18µM,–,·,?,–
CCOC(=O)c1c(C)[nH]c(C2=NNC(=Nc3ccc(OCC)cc3)SC2)c1C,–,?,79µM,–,?,–
CC1CCN(c2ccc(C(=O)O)cc2NS(=O)(=O)c2ccc(Br)cc2)CC1,–,–,–,20µM,–,–
Cc1ccc(S(=O)(=O)N2CCOCC2)cc1NC(=O)CN1CCN(c2ccc(O)cc2)CC1,–,–,39.8µM,–,–,–
O=C(O)c1ccc2c3n(nc2c1)-c1ccc(Cl)cc1CO3,·,7.08µM,–,–,3.16µM,–
SMILES,Epigenetic reg,RORg inh,Sfp PPTase inh,ClpP mod,Gal4-VP16 FLuc,PINK1 modulator
O=C(N/N=C\c1ccc(Sc2ccccn2)o1)c1cccc(Br)c1,–,8.91µM,–,–,?,–
O=C(CN1CCN(C/C=C/c2ccccc2)CC1)Nc1cc([N+](=O)[O-])ccc1Cl,–,–,45µM,–,?,–
O=C(Nc1ccc(F)c([N+](=O)[O-])c1)C(=O)c1c(O)[nH]c2ccccc12,–,–,20µM,·,–,–
CC12COC3(C(=O)Nc4ccccc4F)CC1CCC32C (stereo unspecified),–,10µM,–,–,–[10 µM],–
CCN(C(=O)c1ccc(C(C)(C)C)cc1)c1nnc(Cn2nnc3ccccc32)s1,–,?,–,–,5.6µM,–
CN(C)c1cccc(C(=O)N2CCC(c3ccncc3)CC2)c1,–,·,·,–,·,–
COc1ccc(OC)c(NC(=S)N(CCc2c(C)[nH]c3ccccc23)Cc2cccs2)c1,–,8.9µM,–,–,–,–
CC(=O)c1ccc(S(=O)(=O)N2CCn3cccc3C2c2ccccc2F)cc1 (stereo unspecified),–,·,·,–,·,–
COc1c(Cl)cccc1-c1cn2ccccc2n1,–,11.2µM,–,·,?,–
CCOc1cccc(-c2c(C(=O)N/N=C/c3c(F)cccc3Cl)nnn2-c2nonc2N)c1,·,–,–,–,–,–
Cc1ccc(-c2ccc(=O)n(CC(=O)Nc3ccc(F)c(Cl)c3)n2)cc1C,–,·,·,–,·,–
CCn1c2ccccc2c2nnc(SCc3ccccc3)nc21,–,?,–,–,?,–
c1ccc(-c2ccc(C3=Nn4c(Cn5nnc6ccccc65)nnc4SC3)cc2)cc1,–,?,28µM,?,–,–
O=C(Nc1cc(-c2nc3ccccc3o2)ccc1Cl)c1ccc(N2CCCCC2)c([N+](=O)[O-])c1,–,·,·,–,·,–
COC(=O)[C@@H]1CCCN1C(=O)c1c(OC)cc(=O)n2c1CCN(Cc1ccc(C)o1)CC2,·,·,·,·,·,–
COc1cc(C=O)ccc1OCCCOc1ccc([N+](=O)[O-])cc1,–,–,–,–,–,–
CCn1c(CNC(=O)c2ccc(OC)cc2)nnc1SCC(=O)Nc1cccc(C)c1,–,·,·,–,·,–
CC1CCN(S(=O)(=O)c2cc(C(=O)NCc3ccccc3)n(C)c2)CC1,–,·,·,–,·,–
COc1cccc(Oc2cn[nH]c2-c2ccc(OCC(=O)NN)cc2O)c1,·,–,–,–,–,–
Brc1ccc(/C=C2\C=Cc3ccccc32)cc1,·,·,·,–,·,–
CCOc1ccc(NC(=O)CSc2nnc3c(n2)[nH]c2ccc(S(=O)(=O)N4CCCCC4)cc23)cc1,·,·,·,–,·,–
